Screening data deposited in PubChem BioAssay by National Center for Advancing Translational Sciences (NCATS).
Shown are actives, neighbours in structure and some others; about 14% of the full set was active somewhere.
LmPK inhibitor = inhibitors of Leishmania mexicana pyruvate kinase | Q27686 | purified LmPK, Kinase-Glo ATP luminescence, 1 h | Potency, µM (doses to about 57.5 µM), without a hit: at the highest dose activity change, negative = inhibition, hits mostly inhibitors | 290,000 tested, 0.37% active; also: potency is read from the fitted curve at half-maximal effect; % is scaled to controls: 0 for no effect and ±100 for the full control effect
Target sequence (Q27686 whole entry, looked up): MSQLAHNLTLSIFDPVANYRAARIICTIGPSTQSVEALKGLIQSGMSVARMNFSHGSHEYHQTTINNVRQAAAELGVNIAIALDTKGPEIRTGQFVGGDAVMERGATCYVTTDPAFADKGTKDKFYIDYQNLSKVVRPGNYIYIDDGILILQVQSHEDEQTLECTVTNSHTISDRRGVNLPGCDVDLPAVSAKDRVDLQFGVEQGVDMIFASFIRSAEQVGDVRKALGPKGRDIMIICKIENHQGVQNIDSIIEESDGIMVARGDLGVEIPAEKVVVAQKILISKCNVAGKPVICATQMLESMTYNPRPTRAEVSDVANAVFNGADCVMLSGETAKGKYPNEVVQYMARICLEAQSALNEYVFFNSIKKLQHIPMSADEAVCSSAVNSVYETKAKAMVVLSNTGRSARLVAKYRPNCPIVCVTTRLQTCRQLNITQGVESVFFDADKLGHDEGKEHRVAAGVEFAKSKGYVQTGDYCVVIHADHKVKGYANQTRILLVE
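qHTS format; LmPK 0.1 nM; substrates PEP 0.5 mM and ADP 0.1 mM. One-hour room-temperature incubation, then coupled luciferase luminescence; 0.5 nM enzyme wells mark activation.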
Giardia FBPA inh = inhibitors of Giardia lamblia fructose-1,6-bisphosphate aldolase; A8B2U2; purified Giardia FBPA; Potency, µM (doses to about 59.6 µM), for inactives: at the top dose activity, negative = inhibition, hits mostly inhibitors; 290,000 tested, 0.71% active; also: potency is read from the fitted curve at half-maximal effect; % is scaled to controls: 0 for no effect and ±100 for the full control effect; nearly all actives have a fitted effect of over 55% in size
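Giardia FBPA (40 nM reagent) was preincubated 10 min at RT with compound (up to 57.5 uM final), then substrate plus GAPDH/TPI/NAD/arsenate coupling system with diaphorase/resazurin was added; resorufin fluorescence (525/598 nm) was read after 20 min.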
Shiga inhibitor = Shiga toxin inhibition | inhibition, % at 38.7 µM | AID 2315 | Vero cells, Shiga toxin protein synthesis inhibition reporter | 290,000 tested, 9.2% active; in the data active = inhibition mostly above about 28%, no sharp cut-off; inactive = mostly below about 43%; also: 0% is about no effect
NS1 inh = blocks influenza NS1 protein function | Potency, µM (titrated, usually from 46.1 µM), for inactives: at the highest dose activity, positive = more growth | 270,000 tested, 0.4% active | AID 2326; calls by dose curve; also: potency is read from the fitted curve at half-maximal effect; actives are rising curves; nearly all actives have a fitted effect of over 50% in size
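OD600 was taken as the measure of yeast growth restored by compound in an NS1-expressing S. cerevisiae strain. Cells had been washed out of glucose medium and diluted 1:100 into galactose -URA medium, pH 6.0.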
CHX counter-1 = counter-screen hit for Shiga toxin inhibitors, cycloheximide | cell reporter, cycloheximide protein synthesis inhibition counterscreen | max response, % | 300,000 tested, 12% active | AID 2314; in the data active = max response mostly above about 13%, no sharp cut-off; inactive = mostly below about 14%; also: read at 38.3 µM for the half of the compounds with a filed dose; 0% is about no effect
CHX counter-2 = counter-screen for Shiga toxin inhibitors: cycloheximide protein synthesis block | shares compounds with Shiga inhibitor | Cycloheximide counterscreen, protein synthesis reporter, Shiga toxin assay | Potency, µM (doses to about 38.3 µM), for the others: at the top dose activity (activation), hits mostly activators | 510 tested, 3% active; calls by dose curve; also: potency is read from the fitted curve at half-maximal effect; 0% is about no effect
Numbers without * were called inactive; ? = inconclusive; . = no result shown; ! = repeats disagree; [ ] = another dose, or the depositor's remark. Unless noted, calls follow the shape of the dose curve; as a rule, active = well fitted curve in the direction sought with a large enough effect; inconclusive = small, poorly fitted or top-dose-only effect, or another doubt; inactive = no such curve, though single readings can be large; an effect the other way counts as inactive or inconclusive.

SMILES	LmPK inhibitor	Giardia FBPA inh	Shiga inhibitor	NS1 inh	CHX counter-1	CHX counter-2
CC(=O)OCC(=O)Nc1ccc([N+](=O)[O-])cc1Cl	6.0%	1.0%	-2.7	.	8.6	.
Cc1ccncc1C(=O)O	.	2.0%	-6.0	.	-2.0	.
Nc1c(C(=O)NCc2ccco2)nnn1CC(=O)Nc1ccc2c(c1)OCO2	-6.3%	-1.7%	-10.7	.	-3.9	.
CCNc1c(NC(=O)c2cccs2)c(=O)oc2ccccc12	2.4%	-1.4%	30.3*	-4.7%	2.2	1.3%
Cc1ccc(C(C(=O)NCc2ccco2)N(C(=O)Cn2nnc3ccccc32)c2ccccc2)o1 (centres undefined)	3.8%	-2.2%	64.3*	-31.4%	3.5	4.9%
COc1cccc(C2=Nn3c(nnc3-c3cccc(OC)c3OC)SC2)c1	.	1.9%	-4.0	.	0.8	.
COc1ccc(N2CCN(c3oc(COc4ccccc4Cl)nc3C#N)CC2)cc1	-0.9%	0.3%	35.5*	11.7%	15.9	?
O=C(CSCc1ccc(Cl)cc1)N1CCOCC1	-6.5%	-5.2%	65.8*	7.4%	9.5	7.4%
CC(=O)N1CCC2(CCCN(C(c3ccccc3)c3ccccc3)C2)CC1	.	-4.7%	.	.	.	.
O=C(Nc1ccc(N2CCN(C(=O)c3ccco3)CC2)cc1)c1ccc(Br)cc1	3.3%	-3.3%	-2.2	-4.7%	-1.3	.
CC(C)c1ccc2[nH]c3c(c2c1)CCC/C3=N\NC(=O)c1ccncc1	11.6%	-8.2%	-8.3	9.4%	-2.7	.
Cc1ccsc1/C=N/NC(=O)Cc1ccc(Cl)cc1	-2.2%	-1.0%	18.6	-40.8%	9.1	.
Nc1ccc2nn(-c3cccc4ccccc34)nc2c1	0.1%	?	49.0*	-4.0%	2.2	3.1%
O=C(CC1CC2CCC1C2)NCCc1ccc(Cl)cc1 (centres undefined)	1.2%	5.5%	49.4*	-22.9%	16.1	2.2%
O=C(Nc1ccc(/C=C/c2nc3ccccc3o2)cc1)c1ccc(F)cc1	7.3%	4.1%	36.7*	25.6%	9.3	2.25µM*
O=C(NCC(=O)N1CCN(c2ccccn2)CC1)c1ccc(Br)o1	-8.4%	.	35.8*	-6.3%	9.5	-2.9%
CCOC(=O)C1=C(C)NC(=O)NC1c1ccc(OCC(=O)Nc2ccccc2)c(OC)c1 (centres undefined)	1.1%	3.5%	39.4*	-45.0%	7.0	0.0%
O=C(Cn1nc(C(=O)O)c2ccccc2c1=O)Nc1nc(-c2ccccc2)cs1	2.8%	0.6%	39.6*	3.0%	5.7	?
CS(=O)(=O)N1CCN(C(=O)c2cc(-c3cccs3)nc3ccccc23)CC1	5.8%	-5.7%	-17.9	-12.8%	4.0	.
COC(=O)N1C(=O)[C@](c2ccc(Cl)cc2)(C(C)C)N1C(=O)OC	-3.9%	2.1%	3.6	-14.9%	7.0	.
Nc1nc(SCc2ccc([N+](=O)[O-])cc2)c2ncn([C@@H]3O[C@H](CO)[C@H](O)[C@H]3O)c2n1	.	-4.4%	.	-2.7%	.	.
COc1ccc(NC2=CC(c3ccccc3)N(c3ccc(OC)cc3)C2=O)cc1 (centres undefined)	1.5%	-4.0%	64.7*	7.3%	5.1	-1.5%
O=C(NN1C(=O)C2C3C=CC(C4CC34)C2C1=O)c1ccc(Cl)cc1Cl (centres undefined)	-0.5%	.	39.4	9.3%	-2.2	.
CC1CCCC(C)N1C(=O)Cn1nnc(-c2ccccc2)n1 (centres undefined)	5.4%	-9.2%	33.1*	-6.1%	3.5	-0.9%
Cc1ccc(S(=O)(=O)CC(=O)N2CCN(c3ccccc3F)CC2)cc1	-7.1%	-7.6%	-5.2	-8.7%	3.8	.
SMILES	LmPK inhibitor	Giardia FBPA inh	Shiga inhibitor	NS1 inh	CHX counter-1	CHX counter-2
CN(C)c1ccc(C(=O)NCc2ccc3c(c2)CCO3)cc1	-5.2%	-2.3%	55.1*	-1.9%	2.3	6.9%
COc1ccc(N2CCN(Cc3nc4c(c(=O)[nH]c(=O)n4C)n3CC(C)=O)CC2)cc1	9.3%	-5.0%	29.7*	0.6%	-1.8	-1.3%
Cc1ccc(S(=O)(=O)Nc2ccc(N3CCOCC3)cc2)cc1C	6.1%	-4.4%	-16.9	-10.1%	-4.2	.
Cc1ccc(CCNC(=O)C2CCN(S(=O)(=O)c3ccc4c(c3)NC(=O)CO4)CC2)cc1	2.4%	.	5.4	10.0%	-2.7	.
Cc1ccc(NC(=O)c2cccc(N3C(=O)C4C5C=CC(C5)C4C3=O)c2)cc1C (centres undefined)	-5.5%	.	17.5*	-4.4%	6.4	3.0%
Cc1ccc(N/C(C(Cl)=C(Cl)Cl)=C(/Cl)[N+](=O)[O-])c(C)c1	0.8%	-19.4%	23.4*	-85.7%	9.1	-2.3%
CCCCn1c(SCC(=O)c2ccccc2)nc2c1c(=O)[nH]c(=O)n2C	2.9%	-1.4%	15.6*	0.5%	-1.0	0.0%
O=C(O)c1cc2[nH]c3c(c2cc1Cl)CCCC3	2.1%	14.8%	.	-91.7%	-2.2	.
O=C(Nc1cccc(-c2csc(Nc3ccc(Cl)cc3)n2)c1)c1ccccc1	-6.7%	2.5%	29.4*	15.5%	2.1	?
COc1ccccc1NC(=O)CSc1nnc(CC(=O)Nc2ccccc2F)n1C	4.7%	6.3%	55.8*	-6.2%	10.7	-1.8%
COC(=O)/C(=N/Nc1ccccc1)N1CCCc2ccccc21	-0.4%	-23.8%	-2.8	-4.7%	6.2	.
O=C(/C=C\c1ccccc1)c1ccccc1O	.	0.0%[12.9 µM]	.	.	.	.
O=C(NCCc1csc(-c2cccnc2)n1)c1cccs1	-2.2%	-1.2%	0.8	-34.1%	0.8	.
Cc1ccccc1N1CCN(C2CCCN(C(=O)c3cnsn3)C2)CC1 (centres undefined)	-0.8%	5.5%	0.6	-10.7%	-3.1	.
O=C(COC(=O)/C=C/c1cccs1)Nc1nc(-c2ccccc2)cs1	-1.6%	0.2%	46.0*	7.3%	2.6	5.2%
CCCC(c1nnnn1CS(=O)(=O)c1ccc(C)cc1)N1CCC(C(N)=O)CC1 (centres undefined)	1.3%	1.0%	-11.3	4.2%	-4.3	.
COc1ccc(OCc2cccc(C(=O)O)c2)cc1	15.8µM*	12.5%	52.1*	-52.9%	8.9	0.0318µM*
Cc1ccc(NC(=O)CC(=O)Nc2ccc(C)cc2C)c(C)c1	-1.7%	0.6%	2.8	-5.5%	7.4	.
COc1ccc(-c2cn3c(C)c(C(=O)NC(C)C)sc3n2)cc1	1.4%	-0.4%	52.7*	0.4%	7.9	2.6%
CCOC(=O)Nc1ccc2c(c1)Nc1ccccc1S2	-5.5%	-11.4%	31.1*	-11.2%	16.9	2.1%
CCN(CC(=O)O)C(=O)c1cccnc1	.	.	.	-0.3%	.	.
CCOc1ccc(NS(=O)(=O)c2coc(C(N)=O)c2)cc1	0.1%	-11.8%	1.0	21.1%	-1.7	.
Cc1ccc(O)c([C@H](CCN(C(C)C)C(C)C)c2ccccc2)c1	-5.7%	26.6%	48.4*!	15.2%	-0.5	-2.0%
